Measurements as given in PubChem BioAssay AID720532 (National Center for Advancing Translational Sciences (NCATS), 2013).
Out of some 18,000 compounds screened, about 1,200 (6.7%) were called active. Inconclusive results (about 16%) are left out. The sample as a whole holds a higher share of actives than the screen did. Values without a mark were called inactive. The call rests on the fitted dose curve; tested in HEK293 cells.

assay: qHTS for Inhibitors of binding or entry into cells for Marburg Virus; settings: Marburg virus pseudotype entry/binding inhibition, cell-based; series mostly up to 49.2 µM; activity change, negative = inhibition: at the top concentration
On the % scale 0 is the no-effect control and ±100 the full control effect; potency means the concentration at half of the fitted maximal effect.

SMILES	activity change, negative = inhibition	Potency
CC[C@@H]1CN2CC[C@@H]1C[C@H]2[C@H](O)c1ccnc2ccc(OC)cc12	–	31.6 µM (active)
CC[C@H](C)[C@H](NC(=O)[C@H](CCCNC(=N)N)NC(=O)[C@H](CCCNC(=N)N)NC(=O)[C@H](CC(C)C)NC(=O)[C@H](Cc1ccccc1)NC(=O)CNC(=O)CNC(=O)[C@@H](N)Cc1ccc(O)cc1)C(=O)N[C@@H](CCCNC(=N)N)C(=O)N1CCC[C@H]1C(=O)N[C@@H](CCCCN)C(=O)N[C@@H](CC(C)C)C(=O)N[C@@H](CCCCN)C(=O)N[C@@H](Cc1c[nH]c2ccccc12)C(=O)N[C@@H](CC(=O)O)C(=O)N[C@@H](CC(N)=O)C(=O)N[C@@H](CCC(N)=O)C(=O)O	5.11%	–
CCCCC/C=C\C/C=C\C/C=C\CCCCC(=O)NCC(=O)O	6.5%	–
CC(=O)[O][Sn]([c]1ccccc1)([c]1ccccc1)[c]1ccccc1	–	1 µM (active)
c1ccc(CCCCN2CCC(c3ccccc3)CC2)cc1	–	14.1 µM (active)
COC(=O)C12C[C@H](C)C3C(C)C(c4ccccc4C31)N2C(=O)C(F)(F)F (stereo partly drawn)	-25.2% [at 8.59 µM]	–
OC[C@H]1O[C@H](C#Cc2ccccc2)C=C[C@H]1O	19.6% [at 8.59 µM]	–
Cc1ccccc1-c1ccc(C(=O)O)s1	50.9% [at 107 µM]	–
COc1ccc2c(c1)O[C@@H](c1ccc3c(c1)OCO3)[C@H](OC(=O)NCCc1ccc(OC)c(OC)c1)C2=O	-0.0132%	–
CCOC(=O)C1=C(C)c2ccccc2OC1C(=O)OCC (stereo not drawn)	-10.6%	–
Cc1ccc(-c2ccc(CN3C(C(C)C)C(=O)N(Cc4cn(CCC5OCCCO5)nn4)CCS3(=O)=O)cc2)cc1 (stereo not drawn)	-27.2%	–
COCCN1C(=O)N[C@@H](c2ccccc2)C(C(=O)OC)=C1C	-6.89%	–
OCCN1CCN(CC/C=C2\c3ccccc3Sc3ccc(C(F)(F)F)cc32)CC1	–	12.6 µM (active)
CCOC(=O)N1CCC(N2CCOc3ccc(CN4CCC(O)(c5cccnc5)CC4)cc3C2)CC1	-28.6%	–
CC(=O)C1=C(C)N(Cc2ccccc2)C(=O)NC1c1cccs1 (stereo not drawn)	3.55% [at 8.59 µM]	–
C=CCC(C)(O)c1ccco1 (stereo not drawn)	0.192%	–
C=C(C(C)=O)C(O)c1ccc([N+](=O)[O-])cc1 (stereo not drawn)	-9.42%	–

SMILES	activity change, negative = inhibition	Potency
COC(=O)C1=C(C(=O)OC)[C@@H]2N(C)c3ccccc3[C@@]23C[C@@H](C(=O)OC)N(C(=O)c2ccco2)C3=N1	74% [at 8.59 µM]	–
CC(C)c1cc(C(=O)N2CCOc3ccc(CN4CCC(Oc5cccnc5)CC4)cc3C2)n[nH]1	25.6%	–
Cc1cc2c(nc1C)CCCCN2C[C@H](C)ON=C1[C@H]2CCn3c(=O)n(-c4ccccc4)c(=O)n3[C@@H]2[C@H](O)[C@@H]2O[C@H]12	26% [at 8.59 µM]	–
O=C1CCC[C@@H]2CC(N3CCCCC3)C[C@@H]3CCN1[C@H]23 (stereo partly drawn)	-18.6%	–
CC(C)[C@H]1COCCS(=O)(=O)N1Cc1ccccc1-c1cccc2c1sc1ccccc12	-18.2%	–
COc1cc(Nc2nccc(-c3cnn4ncccc34)n2)cc(OC)c1	–	3.53 µM (active)
COc1ccc(-c2nc3c(c4c2C[C@H](c2ccccc2)OC4)CN(C(=O)c2cccnc2)CC3)c(C)c1	29.8% [at 8.59 µM]	–
Cc1ccccc1Nc1oc(-c2ccccc2)nc1C(C)(C)C	-15% [at 8.59 µM]	–
COc1ccc2[nH]cc(CCNc3nc(-c4cccc(NS(C)(=O)=O)c4)nc4ccccc34)c2c1	-18.6%	–
O=S(O)S(=O)(=O)O	2.36%	–
CC[C@H]1CN2CCc3cc(OC)c(OC)cc3[C@@H]2C[C@@H]1C[C@H]1NCCc2cc(OC)c(OC)cc21	–	0.398 µM (active)
Cc1cc2oc(=O)cc(CN(C)Cc3ccccc3)c2cc1Cl	32.3%	–
NNc1nnc(NN)c2ccccc12	34.2%	–
COCCNc1ncnc2ccc(-c3ccccc3CN(C)C)cc12	-4.66%	–
C=C1/C(=C\C=C2\CCCC3(C)C2CCC3C(C)/C=C/C(O)C2CC2)CC(O)CC1O (stereo not drawn)	-5.17%	–
Nc1ncnc2c1ncn2C1CC(O)C(CO)O1 (stereo not drawn)	11.5%	–
